Measured values from PubChem BioAssay (NCI).
Compounds without any hit were thinned out: in the full panel of roughly 79,000, 15% have a hit. The source made the active and inactive calls. No stated cut-off is given here; in the data, active means growth inhibition above about 70%; inactive means the rest.

Assays:
[1] = NCI Yeast Anticancer Drug Screen. Data for the rad52 strain (AID 147);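 further: 0% = growth of vehicle-treated control cultures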; conditions: S. cerevisiae rad52 mutant growth inhibition, hits give high values
Outline: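 Compounds are applied to a genetically defined yeast strain lacking normal DNA damage repair, and inhibition of growth is expressed relative to cultures given vehicle only.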

[2] = NCI Yeast Anticancer Drug Screen. Data for the wt1 strain (AID 149);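 further: 0% = growth of vehicle-treated wt1 cultures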; conditions: S. cerevisiae wt1 strain (SPY 50644) growth inhibition, hits give high values
Outline: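 wt1 strain grown with compound or vehicle; inhibition taken from the growth difference.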

[3] = NCI Yeast Anticancer Drug Screen. Data for the rad50EPP+ strain (AID 151);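 further: 0% = growth of vehicle-treated control cultures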; conditions: S. cerevisiae rad50 mutant strain, hits give high values
Outline: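 Compounds were applied to the rad50EPP+ yeast strain, which bears a defined DNA repair alteration, and growth inhibition was determined relative to vehicle-treated cultures.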

[4] = NCI Yeast Anticancer Drug Screen. Data for the mgt1 strain (AID 153); conditions: S. cerevisiae mgt1 mutant growth inhibition, hits give high values
Outline: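 Strain: mgt1 yeast, one of a set carrying defined DNA damage repair or cell cycle control alterations. Compound-treated growth compared with vehicle.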

[5] = NCI Yeast Anticancer Drug Screen. Data for the rad50 strain (AID 155);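 further: 0% = growth of vehicle-only cultures of the same strain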; conditions: S. cerevisiae rad50 strain growth inhibition, hits give high values
Outline: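 DNA repair mutant yeast, compound exposure, growth read-out; inhibition is taken relative to vehicle.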

[6] = NCI Yeast Anticancer Drug Screen. Data for the mec2-1 strain (AID 157); conditions: S. cerevisiae mec2-1 strain, hits give high values
Outline: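 Strain: mec2-1 (DNA repair/cell cycle alteration). Compound exposure, then growth measured; inhibition expressed relative to vehicle.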

[7] = NCI Yeast Anticancer Drug Screen. Data for the rad14 strain (AID 159);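 further: 0% = growth of vehicle-treated control cultures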; conditions: S. cerevisiae rad14 strain growth inhibition, hits give high values
Outline: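 DNA repair-defective yeast, compound-exposed; % growth inhibition derived by comparison with vehicle-treated controls.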

[8] = NCI Yeast Anticancer Drug Screen. Data for the sgs1 mgt1 strain (AID 161);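 further: 0% = growth of cultures given vehicle only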; conditions: S. cerevisiae sgs1 mgt1 strain, hits give high values
Outline: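 Read-out: growth inhibition vs vehicle controls. Cells: mutant yeast strain deficient in DNA damage repair.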

[9] = NCI Yeast Anticancer Drug Screen. Data for the CLN2oe strain (AID 163);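 further: 0% = growth of vehicle-only control cultures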; conditions: S. cerevisiae CLN2oe strain, hits give high values
Outline: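 Growth of a genetically modified yeast strain is measured after compound exposure and compared with cultures given vehicle alone.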

[10] = NCI Yeast Anticancer Drug Screen. Data for the cln2 rad14 strain (AID 165);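 further: 0% = growth equal to vehicle treated cultures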; conditions: S. cerevisiae cln2 rad14 strain, hits give high values
Outline: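 Compounds are applied to the cln2 rad14 yeast strain, and growth is then compared with that of vehicle-treated cultures to give inhibition.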

[11] = NCI Yeast Anticancer Drug Screen. Data for the bub3 strain (AID 167); conditions: S. cerevisiae bub3 mutant strain, hits give high values
Outline: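 In this screen, a yeast mutant lacking normal mitotic checkpoint function is challenged with compound. Relative growth versus vehicle gives the inhibition value.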

[12] = NCI Yeast Anticancer Drug Screen. Data for the wt2 strain (AID 169);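 further: 0% = growth of vehicle-treated yeast cultures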; conditions: S. cerevisiae wt2 strain growth inhibition, hits give high values
Outline: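 This strain belongs to a panel of yeast strains with defined genetic alterations in DNA damage repair or cell cycle control. Compounds are applied, and growth inhibition is measured against vehicle-treated cultures.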

[13] = NCI Yeast Anticancer Drug Screen. Data for the mlh1 strain (AID 171);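 further: 0% = growth of vehicle-treated control cultures of the same strain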; conditions: S. cerevisiae mlh1 strain growth inhibition, hits give high values
Outline: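 Growth of the mutant yeast strain after compound exposure, expressed as inhibition relative to vehicle-only controls.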

[14] = NCI Yeast Anticancer Drug Screen. Data for the sgs1 strain (AID 173);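 further: 0% = growth of vehicle-only control cultures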; conditions: S. cerevisiae sgs1 mutant, hits give high values
Outline: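 Growth of a yeast strain bearing a defined genetic alteration is measured after compound treatment. Inhibition is expressed relative to vehicle-only controls.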

[15] = NCI Yeast Anticancer Drug Screen. Data for the mlh1 rad18 strain (AID 175); conditions: S. cerevisiae mlh1 rad18 strain growth inhibition, hits give high values
Outline: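 Read-out is yeast growth inhibition, calculated against vehicle-only controls. The compound was applied to a strain engineered with DNA damage repair alterations.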

[16] = NCI Yeast Anticancer Drug Screen. Data for the rad18 strain (AID 177); conditions: S. cerevisiae rad18 mutant growth inhibition, hits give high values
Outline: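 Growth of the mutant yeast strain after compound exposure, normalised to vehicle-only cultures.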

[17] = at 5.0 µM (retest, dose inferred, filed as 0.5)
[18] = at 50.0 µM (retest, dose inferred, filed as 5.0)

Measured: growth inhibition

NC(=S)N1N=C2c3ccccc3CC[C@@H]2[C@@H]1c1ccccc1
inactive: [1]; at 1.2 µM -34% | [1]; at 3.7 µM -17% | [1]; at 11.0 µM -8% | [1]; at 33.0 µM 7% | [2]; at 1.2 µM 11% | [2]; at 3.7 µM 2% | [2]; at 11.0 µM 2% | [2]; at 33.0 µM 9% | [2]; at 100.0 µM 67% | [3]; at 1.2 µM -31% | [3]; at 3.7 µM -36% | [3]; at 11.0 µM -49% | [3]; at 33.0 µM -40% | [3]; at 100.0 µM -23% | [4]; at 1.2 µM -17% | [4]; at 3.7 µM -29% | [4]; at 11.0 µM -19% | [4]; at 33.0 µM 15% | [5]; at 1.2 µM -13% | [5]; at 3.7 µM -2% | [5]; [17] 35% | [5]; at 11.0 µM -1% | [5]; at 33.0 µM 15% | [6]; at 1.2 µM -10% | [6]; at 3.7 µM -13% | [6]; [17] -16% | [6]; at 11.0 µM -3% | [6]; at 33.0 µM 13% | [6]; at 50.0 µM 64.4% | [7]; at 1.2 µM -36% | [7]; at 3.7 µM -33% | [7]; at 11.0 µM -25% | [7]; at 33.0 µM 2% | [8]; [17] 8% | [9]; at 1.2 µM -28% | [9]; at 3.7 µM -27% | [9]; at 11.0 µM -25% | [9]; at 33.0 µM -10% | [10]; [17] -4% | [10]; [18] 55% | [10]; at 50.0 µM 67.2% | [11]; at 1.2 µM -4% | [11]; at 3.7 µM 11% | [11]; [17] 27% | [11]; at 11.0 µM -4% | [11]; at 33.0 µM 34% | [12]; at 1.2 µM -17% | [12]; at 3.7 µM -5% | [12]; at 11.0 µM -2% | [12]; at 33.0 µM 25% | [13]; at 1.2 µM -31% | [13]; at 3.7 µM -25% | [13]; at 11.0 µM -8% | [13]; at 33.0 µM 23% | [14]; at 1.2 µM 6% | [14]; at 3.7 µM 13% | [14]; at 11.0 µM 27% | [14]; at 33.0 µM 68% | [15]; [17] -15% | [16]; at 1.2 µM -25% | [16]; at 3.7 µM -21% | [16]; at 11.0 µM -11% | [16]; at 33.0 µM 14% | [16]; at 100.0 µM 66%
active: [1]; at 100.0 µM 77% | [4]; at 100.0 µM 88% | [5]; [18] 79% | [5]; at 50.0 µM 75.6% | [5]; at 100.0 µM 86% | [6]; [18] 77% | [6]; at 100.0 µM 73% | [7]; at 100.0 µM 84% | [8]; [18] 82% | [8]; at 50.0 µM 83% | [9]; at 100.0 µM 73% | [11]; [18] 86% | [11]; at 50.0 µM 77.1% | [11]; at 100.0 µM 90% | [12]; at 100.0 µM 86% | [13]; at 100.0 µM 88% | [14]; at 100.0 µM 89% | [15]; [18] 81% | [15]; at 50.0 µM 74.5%
